# From PubChem BioAssay (NCI)
# This is part of a sample that, as a whole, favours compounds with a hit. Of some 83,000 tested, about 20% had one in any assay.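 Cell lines were cultured in 96-well plates, exposed to a single compound concentration, and assessed for percent growth 48 hours later.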 Values without a mark were called inactive. The source made the active and inactive calls. Rule for the calls: active = growth percent below 10; inactive = the rest.
# Columns and labels:
# Assay in all cases: NCI-60 one-dose screen, 48 h (100 = growth as untreated, 0 = no growth, -100 = all killed)
# Details in all cases: 10 µM unless noted
# [1] = test system: HCT-15 colon
# [2] = test system: HT29 colon
# [3] = test system: SNB-75 CNS
# [4] = test system: SNB-19 CNS
# [5] = test system: U251 CNS
# [6] = test system: PC-3 prostate
# [7] = test system: SK-MEL-5 melanoma
# [8] = test system: UACC-62 melanoma
# [9] = test system: LOX IMVI melanoma
# [10] = test system: SK-MEL-28 melanoma
# [11] = test system: SK-MEL-2 melanoma
# [12] = test system: EKVX NSCLC
# [13] = test system: SN12C renal
# [14] = test system: UO-31 renal
# [15] = test system: TK-10 renal
# [16] = test system: ACHN renal
# [17] = test system: CAKI-1 renal
# [18] = test system: A498 renal
# [19] = test system: CCRF-CEM leukemia
# [20] = test system: MOLT-4 leukemia
SMILES,growth [1],growth [2],growth [3] [%],growth [4] [%],growth [5],growth [6],growth [7],growth [8],growth [9],growth [10],growth [11],growth [12],growth [13],growth [14],growth [15],growth [16],growth [17],growth [18],growth [19],growth [20]
c1coc(CNc2c3ccccc3nc3ccccc23)c1,44.2%,35.1%,81.5,62.8,65.1%,67%,84.3%,66.1%,37.1%,97.7%,101%,62.1%,53.5%,39.5%,88.4%,26.2%,41%,20.1%,57.2%,27.2%
CCN(CC)Cc1cc(Nc2ccnc3ccc(OC)cc23)ccc1O,32.4%,-24.3% (active),101,74.4,35%,39.8%,50.4%,87.7%,4.78% (active),105%,26.5%,67.1%,56.6%,2.04% (active),49.6%,35.1%,45.4%,45.6%,55.5%,29.7%
COc1ccc(-c2conc2-n2nc(-c3ccccc3)nc2-c2ccccc2)cc1,107%,102%,98.3,104,106%,95.6%,101%,103%,92.6%,108%,103%,101%,101%,73.2%,137%,97.2%,83.8%,120%,106%,99.1%
CC(C)(C)OC[C@@H]1N=C(c2ccc(Br)cc2)Nc2nc3ccccn3c2C1=O,44.1%,21.8%,77.4,76.5,63.5%,53.4%,38.4%,53.6%,58.7%,68.6%,49.2%,81.6%,84.1%,52.1%,95.1%,75.3%,64.2%,66.9%,67.8%,53.7%
CS(=O)(=O)c1ccc(C(=O)N/N=C/c2ccccc2O)cc1,18%,43.6%,77.8,45.4,27.8%,54.3%,32.2%,16.4%,21.4%,55.9%,40%,25.8%,58.7%,18%,45.8%,28.3%,34.9%,75.2%,15.3%,9.19% (active)
CN1C(=O)NC(Cc2c[nH]c3c(Cl)cccc23)C1=O (stereo not given),99.5%,110%,103,106,92.8%,82.9%,98.5%,96.1%,99.7%,115%,106%,118%,101%,78.5%,147%,99.3%,125%,106%,113%,111%
COc1ccc(-c2cnc(-c3ccncc3-c3cccc(OC)c3)o2)cc1,7.4% (active),-36.6% (active),41.2,25.8,24.3%,16.9%,-20.4% (active),24.9%,27.3%,57.6%,5.27% (active),58.1%,15%,42.6%,30.5%,17.1%,32%,35.3%,3.12% (active),11.5%
COc1cc(/C=C2\CN(C(=O)OC(C)(C)C)C/C(=C\c3ccc(O)c(OC)c3)C2=O)ccc1O,98.4%,96.5%,94.8,87.3,92.9%,81.7%,93.4%,82.4%,92.4%,111%,86.2%,92.8%,88.9%,81%,105%,100%,74.2%,104%,101%,47.4%
Oc1ccc(-c2nc3ccccc3s2)cc1CN(Cc1ccccn1)Cc1ccccn1,15.2%,25.7%,38.7,20.5,8.51% (active),30.3%,-67.4% (active),8.93% (active),2.31% (active),33.1%,3.08% (active),5.39% (active),20.3%,-31.8% (active),2.77% (active),4.42% (active),-15.8% (active),31.9%,6.5% (active),2.86% (active)
O=C1/C=C/[C@@H](O)[C@@H]2C[C@@H](O)C[C@H]2/C=C/CCC[C@H]([C@@H](O)CO)O1,95.3%,80.2%,84,66.5,69.1%,88.7%,4.48% (active),62.5%,38.7%,38.8%,98.4%,96.6%,102%,68.3%,121%,109%,97.6%,64%,101%,103%
CCCCCCCCOC(=O)C(C)OC(=O)OCCOCCOC(=O)OC(C)C(=O)OCCCCCCCC (stereo not given),111%,115%,102,104,106%,87.7%,107%,94.2%,101%,106%,110%,94%,99.3%,87.5%,115%,98.8%,95.8%,119%,102%,108%
S=C(S)Oc1cccc2cccnc12,105%,98%,87,107,105%,84.7%,110%,96.4%,98.9%,109%,105%,115%,89.8%,62.2%,100%,96.2%,91.7%,105%,103%,83.6%
C=C1C[C@@]2(C)C(CC[C@]3(C)C2CC=C2C4CC(C)(C)C[C@@H](OC(=O)/C(C)=C\C)[C@]4(C(=O)O)CC[C@]23C)C(C)(C)C1=O (stereo not given in full),-16.7% (active),-20.1% (active),52.5,27.6,-47.9% (active),-6.78% (active),26.4%,-12.6% (active),-65.7% (active),2.5% (active),18.8%,31.7%,6.55% (active),-74.6% (active),17.2%,-83.8% (active),-7.09% (active),-17.4% (active),2.34% (active),7.64% (active)
CCCCn1cnc2c(SCc3ccc([N+](=O)[O-])cc3)nc(N)nc21,88.2%,98.6%,95.7,86,90.6%,89.8%,85.8%,80.4%,88%,117%,91.5%,103%,87%,65.2%,85%,87.5%,87.7%,86.3%,86.3%,24.3%
